FBW7 act: activators of human E3 ligase FBW7 | AID 1259310 | normalized activity (activation), % at 26.1 µM | AlphaScreen FBW7–phospho-cyclin E peptide binding, activator screen | 650,000 compounds, 0.13% hits; in the data active = normalized activity above about 1.9%;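 also: purified mutant Fbw7 with reduced substrate affinity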
MITF primary: blocks human microphthalmia-associated transcription factor. 650,000 compounds, 0.91% hits. inhibition, % at 2.6 µM. O75030. AID 1259374. AlphaScreen MITF homodimerization, bead proximity signal; in the data active = inhibition above about 50%;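 also: 0% = vehicle wells with protein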
Target sequence (O75030 whole entry, looked up): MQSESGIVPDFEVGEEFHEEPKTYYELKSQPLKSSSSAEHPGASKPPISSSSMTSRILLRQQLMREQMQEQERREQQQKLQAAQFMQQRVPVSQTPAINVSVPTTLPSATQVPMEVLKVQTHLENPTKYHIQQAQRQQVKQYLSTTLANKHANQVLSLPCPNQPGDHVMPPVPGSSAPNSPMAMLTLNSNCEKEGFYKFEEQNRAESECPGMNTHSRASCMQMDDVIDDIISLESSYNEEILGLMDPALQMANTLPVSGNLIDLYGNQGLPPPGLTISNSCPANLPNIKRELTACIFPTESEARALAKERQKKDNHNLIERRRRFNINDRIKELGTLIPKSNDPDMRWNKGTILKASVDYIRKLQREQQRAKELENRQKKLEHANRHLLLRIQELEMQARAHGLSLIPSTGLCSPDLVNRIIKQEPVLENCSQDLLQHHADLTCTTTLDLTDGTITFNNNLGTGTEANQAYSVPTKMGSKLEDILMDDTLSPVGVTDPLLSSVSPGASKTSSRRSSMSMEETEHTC
TEAD-YAP block: TEAD-YAP interaction inhibition; AID 1259422; HEK-TIYL cells, TEAD-Gal4/YAP UAS-luciferase luminescence; inhibition, % at 9.12 µM; 640,000 compounds, 1.4% hits; in the data active = inhibition above about 32%;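 also: 0% = median of test compound wells and 100% = reference inhibitor wells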
GPR151 activ: human GPR151 activation | PathHunter beta-arrestin GPR151 cells, luminescence | 650,000 compounds, 1% hits | activation, % at 11.2 µM | Q8TDV0 | AID 1508602; in the data active = activation above about 4.9%;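 also: 0% = median of compound wells and 100% = cells with positive control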
Starred values were filed as active, the others as inactive. A selection: hits, their analogues and other compounds. The true share with any hit is near 3.5%.

SMILES | FBW7 act | MITF primary | TEAD-YAP block | GPR151 activ
COC(=O)c1c(N)sc(C(=O)Nc2cccc(Cl)c2)c1C | 0.0 | -2.4 | 71.7* | -5.6
CC(C)(C)N1C(=O)c2ccc(C(=O)Nc3cccc(O)c3)cc2C1=O | 0.2 | 4.8 | 88.7* | -0.5
C=C(C)CSc1nc2c(c(=O)n1Cc1ccco1)C1(CCCCC1)Cc1ccccc1-2 | -0.2 | -7.7 | -7.4 | 0.2
CC(=O)N(C)c1ccc(NC(=O)CC(C)c2ccccc2)cc1 (stereo not drawn) | 0.0 | 8.4 | 1.9 | 2.2
Cc1cc(=O)[nH]c(NC2CCN(C(=O)N3c4ccccc4Sc4ccccc43)CC2)n1 | -0.1 | -0.9 | 56.3* | -1.0
CC(C)n1cnc2c(NCc3nc4ccccc4[nH]3)nc(N3CCOCC3)nc21 | 0.2 | -1.7 | 79.2* | -0.7
Cc1ccc(N2C(=O)c3ccc(C(=O)OC4CCCCC4)cc3C2=O)cc1 | -0.1 | -10.1 | -0.9 | -0.3
COc1cccc(-c2cn[nH]c2C2CCCN(C(=O)CCn3c(C)nc4ccccc43)C2)c1 (stereo not drawn) | -0.1 | 4.9 | -13.8 | -1.0
CCOC(=O)c1ccc(NC2=NS(=O)(=O)c3ccccc32)cc1 | -0.1 | 2.9 | -4.3 | -0.3
CCCn1c(-c2ccc(N)cc2)nc2ccccc21 | 0.0 | 2.2 | 35.3* | -8.0
CCCn1cc(NC(=O)c2cc(-c3ccccc3OCc3ccccc3)no2)cn1 | 0.1 | 12.8 | 42.8* | 1.9
O=C(/C=C/c1ccc(OC(=O)c2cccnc2)cc1)c1ccccc1 | 0.0 | 6.2 | -26.4 | -3.5
CC1(C)CC(=O)C2=C(C1)OC(c1ccccc1Cl)C(C#N)=C2N (stereo not drawn) | 0.4 | 13.4 | 17.3 | 0.1
CCCOC(=O)CSC1=C(C#N)C(c2ccccc2)CC(=O)N1 (stereo not drawn) | 0.1 | 6.6 | 57.1* | 1.0
O=C(Nc1ccc(Oc2ccccc2)cc1)c1ccc2c(=O)n(-c3cc(C(F)(F)F)ccc3Cl)c(=S)[nH]c2c1 | 0.0 | -6.7 | 35.7* | 0.0
COc1ccc(CC(=O)Nc2ccccc2NC(C)=O)cc1 | 0.6 | 5.3 | 4.6 | -1.0
COc1ccc(C(=O)Nn2c(SCC(=O)N3CCC(C)CC3)nc3ccccc3c2=O)cc1 | 0.2 | 7.1 | 82.4* | 1.4
O=C(Nc1cccc(O)c1)c1ccc(Oc2ccccc2)cc1 | 0.0 | -0.9 | 92.9* | -0.3
NC(=O)C1(N2CCCCC2)CCN(C(=S)Nc2ccc(F)cc2)CC1 | 0.1 | 1.9 | 13.3 | -0.9
CC(C)N1CCN(C/C=C/c2ccco2)CC1CCO (stereo not drawn) | 0.6 | -7.6 | -0.8 | 1.7
COc1cc(S(=O)(=O)N2CCC(C)CC2)c(OC)cc1Br | 0.1 | -2.1 | 1.9 | 1.4
CCC(=O)N(C1=C(NC)C(=O)c2ccccc2C1=O)C(C)C | -0.1 | -10.1 | 85.0* | -1.6
C=CCNc1nc(Nc2ccc(-c3nc4ccccc4o3)cc2)nc(OC)n1 | 0.4 | -5.7 | 3.1 | 0.2
CC(=O)Nc1cnc(NC(=O)c2ccc(Cl)cc2)cc1C | -0.2 | -2.1 | 52.3* | -0.1
CNC(=O)c1ccccc1Nc1cc(Nc2ccc3c(c2)CC(=O)N3)ncc1C(F)(F)F | 0.0 | 15.7 | 51.5* | -0.1
SMILES | FBW7 act | MITF primary | TEAD-YAP block | GPR151 activ
Cc1noc(C)c1-c1nc(NCc2nc3ccccc3[nH]2)c2ncn(C(C)C)c2n1 | -0.2 | -1.9 | 49.1* | 0.8
COc1ccc(CC2(CO)CCN(Cc3cccc(C(C)=O)c3)CC2)cc1 | -0.1 | -3.9 | -6.0 | -0.3
Cc1cc(C)nc(NNC(=S)NC(=O)C23CC4CC(CC(C4)C2)C3)n1 | -0.2 | 3.5 | 6.5 | 0.3
CC(=O)NC(C(=O)OCc1cnc(-c2ccccc2)s1)C(C)C (stereo not drawn) | 0.1 | 4.2 | 58.8* | -6.8
Nc1cccc2c1C(=O)N(C(=O)c1cc([N+](=O)[O-])ccc1Cl)C2=O | -0.1 | -16.4 | -2.9 | -1.7
c1cnn(Cc2ccc(Nc3nccc(-c4cncc(N5CCOCC5)c4)n3)cc2)c1 | -0.2 | 7.3 | 65.3* | 1.4
c1cncc(CNc2ncnc3nc(Nc4ccc5ncccc5c4)[nH]c23)c1 | -0.2 | -2.6 | 37.7* | -1.8
CSc1ccccc1NC(=O)CNC(=O)c1c[nH]c2ccccc12 | 0.1 | 5.6 | 1.5 | 0.1
O=c1c2c3c(sc2nc2c4ccccc4cnn12)CCCC3 | -0.1 | -9.1 | 53.0* | -4.8
COc1ccc(/C=N/NC(=O)c2cccc(Br)c2)cc1 | -0.1 | 2.8 | -66.0 | -0.3
COc1ccc(CN2CCN(C(=O)c3ccc(F)cc3)CC2)cc1 | -0.2 | 42.6 | 11.5 | -0.4
COc1ccc(-c2cn3cc(-c4ccccc4)nc3n2C)cc1 | -0.3 | -3.7 | 97.0* | -1.4
CCc1cccc(C)c1NC(=O)CSc1nnc(CNC(=O)c2ccccc2)n1C | -0.2 | -0.6 | 2.8 | -1.9
CCOC(=O)c1c(C)c(C(=O)Nc2ccc(OC)cc2OC)c(C)n1CC | -0.3 | -5.8 | 45.7* | -0.7
COc1ccc(C(=O)Nc2cnc3ccccc3c2)cc1 | -0.1 | -2.2 | 84.5* | -8.1
O=c1c2ccccc2nc(SCc2ccc(Cl)cc2)n1CCc1ccccc1 | 0.4 | 10.8 | -0.5 | 0.0
CCN1C(=C2C(=O)c3ccccc3C2=O)C=Cc2cc(C)ccc21 | 0.1 | 8.7 | -44.1 | 0.8
CCOc1ccc2c(c1)-c1c(ssc1=S)C(C)(C)N2C(C)=O | -1.0 | 6.5 | -7.3 | 1.5
COc1cc(/C=C/C(=O)Nc2ccc3nc(N4CCN(c5ncccn5)CC4)cc(C)c3c2)cc(OC)c1OC | 0.0 | 0.9 | 42.2* | 1.7
Cc1cnc2c(c1NCCCN(C)C)c(=O)n(C)c(=O)n2C | -0.1 | 0.7 | 36.5* | 2.9
Cc1ccc(-n2ncc3c(N4CCCCC4)ncnc32)cc1C | 0.0 | 9.9 | 73.4* | -4.4
Cc1ccc(OC(C)C(=O)NNC(=S)NCC2CCCO2)c([N+](=O)[O-])c1 (stereo not drawn) | 0.0 | 4.6 | 5.1 | 1.2
CC(C)n1cnc2c(NCc3ccccc3)nc(Nc3cccc(N(C)C)c3)nc21 | 0.9 | 8.0 | -10.8 | -1.6
COc1ccccc1NC(=O)CN(c1ccccc1OC)S(C)(=O)=O | 0.0 | -0.1 | 5.2 | -0.9
Cc1ccc(-c2cn3c(n2)sc2cc(C(=O)N4CCC(C(N)=O)CC4)ccc23)cc1 | 0.7 | 5.9 | -39.4 | -0.2
SMILES | FBW7 act | MITF primary | TEAD-YAP block | GPR151 activ
COc1cc2sc(=NC(=O)c3cccs3)n(C)c2cc1OC | 0.7 | 1.3 | -77.9 | 0.8
c1csc(-c2nc3cnccn3c2NCc2ccc3c(c2)OCO3)c1 | 0.1 | -3.2 | -18.2 | -1.5
Cc1c(Cl)sn(-c2ccc(Cl)cc2)c1=O | -0.1 | -2.0 | 40.3* | 2.2
CCOc1ccc(-n2nc3ccc(NC(C)=O)cc3n2)cc1 | 0.1 | -18.4 | -67.6 | 0.3
Cc1ccc(C(=O)Nc2ccc(C(=O)O)cc2)cc1 | 0.0 | 8.1 | 44.7* | -1.3
COc1cccc(C2C=C(c3ccc(C)cc3)Nc3ncnn32)c1 (stereo not drawn) | 0.0 | 16.4 | 53.7* | 1.6
CCc1nc2sc(C(N)=O)c(N)c2c2c1CCCC2 | 0.2 | -15.4 | 38.2* | -1.3
CCC(=O)C(Sc1ccccc1[N+](=O)[O-])C(C)=O (stereo not drawn) | 0.0 | -6.0 | 10.5 | 0.3
CCN1C(=O)/C(=C\c2cc(C)n(-c3ccc(OC)cc3)c2C)C(C(=O)OC)=C1C | -0.3 | 75.8* | -5.7 | -1.8

Screening results (PubChem BioAssay)
